The values below come from PubChem BioAssay.

Inconclusive results are not listed. Calls of active or inactive are those of the source.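 How the source made its calls, unless noted: active means viability at or under a set limit in both replicates, limit being median viability minus 3 SD (cut at about 48% in these data, passing the limit was not always enough); inconclusive means at or under the limit in just one replicate; inactive means at or above the limit in both replicates.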

A short description of test [1]: reducers of endogenous Her2 protein level, primary screen, SKBR3 breast tumor cells, AlphaScreen, ATP viability (AID 461;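 active means Her2 level under about 52% in both replicate screens, with viability over 70% of control, limit read from the data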;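 on Her2 level: lower value means less Her2 protein in the cells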;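 on viability: percent of carrier control wells set as 100% viability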). The following applies: 18-24 h, measured here: SKBR3 viability, ATP luminescence, at 10 µM. (Alpha assays give light when donor and acceptor beads are brought close together.)
Test [2] deals with Receptor tyrosine-protein kinase erbB-2 (Homo sapiens) (UniProt P04626). The test is described as above. The settings on record: 18-24 h, at 10 µM, stronger effect = lower value.
Receptor tyrosine-protein kinase erbB-2 (Homo sapiens), sequence (P04626 whole entry, looked up): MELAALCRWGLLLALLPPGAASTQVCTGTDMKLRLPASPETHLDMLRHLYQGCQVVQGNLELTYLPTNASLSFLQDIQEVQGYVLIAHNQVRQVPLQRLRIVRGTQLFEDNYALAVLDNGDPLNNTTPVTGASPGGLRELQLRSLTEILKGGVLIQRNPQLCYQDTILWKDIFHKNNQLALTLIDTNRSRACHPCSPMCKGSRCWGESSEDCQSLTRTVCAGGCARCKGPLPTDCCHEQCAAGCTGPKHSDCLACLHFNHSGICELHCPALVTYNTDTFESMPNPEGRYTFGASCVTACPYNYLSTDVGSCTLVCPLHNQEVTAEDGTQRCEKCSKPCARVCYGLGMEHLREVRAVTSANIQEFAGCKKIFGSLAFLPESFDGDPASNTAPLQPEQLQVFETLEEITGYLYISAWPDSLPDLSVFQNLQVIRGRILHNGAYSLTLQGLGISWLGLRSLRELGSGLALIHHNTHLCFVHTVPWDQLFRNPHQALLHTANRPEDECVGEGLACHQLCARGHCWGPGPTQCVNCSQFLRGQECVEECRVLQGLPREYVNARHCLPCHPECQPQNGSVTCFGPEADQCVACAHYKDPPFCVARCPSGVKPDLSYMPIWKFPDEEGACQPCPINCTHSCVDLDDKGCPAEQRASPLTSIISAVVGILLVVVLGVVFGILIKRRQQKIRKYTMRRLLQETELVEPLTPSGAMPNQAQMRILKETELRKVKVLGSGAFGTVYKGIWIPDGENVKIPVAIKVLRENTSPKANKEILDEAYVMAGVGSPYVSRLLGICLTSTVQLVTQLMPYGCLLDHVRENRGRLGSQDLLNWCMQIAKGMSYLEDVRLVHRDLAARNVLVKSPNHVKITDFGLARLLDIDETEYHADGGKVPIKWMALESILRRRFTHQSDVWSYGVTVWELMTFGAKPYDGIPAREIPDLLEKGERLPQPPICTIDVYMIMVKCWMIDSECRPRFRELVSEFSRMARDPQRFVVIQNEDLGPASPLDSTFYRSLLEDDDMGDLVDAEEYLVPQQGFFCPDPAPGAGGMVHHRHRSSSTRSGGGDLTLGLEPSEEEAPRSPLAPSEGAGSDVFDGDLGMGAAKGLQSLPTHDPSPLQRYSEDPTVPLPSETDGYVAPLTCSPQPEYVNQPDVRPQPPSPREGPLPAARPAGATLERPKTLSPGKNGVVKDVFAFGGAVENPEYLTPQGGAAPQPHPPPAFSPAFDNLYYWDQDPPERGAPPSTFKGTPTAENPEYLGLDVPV
Test [3] can be described thus: SK-BR-3 cell growth inhibitors, pilot screen, 24 h, human (AID 572;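 active means viability at or below 10% of carrier control in both of two separate runs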;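 further: compound exposure lasted between 18 and 24 h rather than exactly 24 h; 100% = carrier-treated control wells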). The settings on record: SK-BR-3 viability, CellTiter-Glo luminescence, at 10 µM, stronger effect = lower value. In general terms: In ATP-based viability assays light output follows the ATP content of the culture.
A short description of test [4]: HUVEC growth inhibition – cell-based, human, primary screen (AID 575;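 active means viability at or below 30% in both replicate assays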;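 further: 100% = median of untreated cell wells with 0.1% DMSO on each plate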). The following applies: HUVEC proliferation, CellTiter-Glo luminescence, 72 h; at 10 µM; stronger effect = lower value.
A short description of test [5]: growth inhibitors of H69AR lung tumor, primary screen, human, duplicate replicates (AID 580).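 Further: 100% = mean luminescence of untreated wells and 0% = no signal.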 The settings on record: H69AR lung tumor cells viability, ATP luminescence, 72 h; at 10 µM; stronger effect = lower value.
The nature of test [6]: reversal of MRP1-mediated doxorubicin resistance, pilot screen, H69AR cells, doxorubicin co-treatment (AID 601;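 active means viability loss from added drug above about 55%, and viability with drug at most 40%, in both replicates, limit read from the data, passing the limit was not always enough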). The following applies: CellTiter-Glo, 72 h, at 10 µM; for differential viability (reversal): stronger effect = higher value.
A short description of test [7]: 384-well plate pilot, post-Golgi transport modulator project, inhibition of yeast transport mutant growth (AID 636; in the data active means inhibition above about 31%). The following applies: absorbance 615 nm, about 18 h, stronger effect = higher value.
The nature of test [8]: growth suppression of yeast trafficking mutant, preliminary HTS, modulators of trafficking downstream of Golgi apparatus project, 1536-format plate, OD 615 nm (AID 637; in the data active means inhibition above about 30%). The following applies: yeast transport mutant growth, absorbance 615 nm, 18 h; stronger effect = higher value.
Test [9] in a line: OD615 S. cerevisiae growth inhibition, permissive medium, pilot counter-assay, permissive growth control for S. cerevisiae lifespan shortening project (AID 705;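 active means growth inhibition above 25% in both replicates, a cutoff set 3 SD above the mean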). The following applies: OD615, 24 h, at 10 µM, stronger effect = higher value.
A short description of test [10]: Restrictive medium S. cerevisiae growth inhibition, OD615, pilot screen of yeast lifespan reduction project, restrictive growth control (AID 706;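 active means growth inhibition above a set limit, 3 SD over mean compound inhibition, in both replicates, cut at about 43% in these data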;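 further: modified DeaD lifespan yeast strain shifted to restrictive glucose medium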). The settings on record: OD615, 48 h, at 10 µM, stronger effect = higher value.
Test [11] is described as follows: viability gain of MRP-1-high H69AR cells under doxorubicin, pilot screen, MRP-1 activator project, CellTiter-Glo, duplicate (AID 807;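 active means viability increase at or above a cutoff of the median across tested compounds plus 3 SD, cut at about 8.5% in these data, passing the limit was not always enough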;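 further: compound pretreatment 18-22 h then 72 h combined with doxorubicin; 0% = doxorubicin alone and 100% = vehicle without doxorubicin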). The settings on record: H69AR viability with doxorubicin, CellTiter-Glo luminescence; at 10 µM; stronger effect = higher value.
The nature of test [12]: growth suppression of beta-catenin knockout HCT116, pilot screen, human colon tumor cells (AID 823;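 active means cell viability at or below a set limit in both duplicate runs, the limit being the all-compound median minus 4 SD, cut at about 23% in these data, passing the limit was not always enough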;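 further: 0% = wells killed by 20 µM Hyamine and 100% = untreated DMSO cell wells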). The following applies: CellTiter-Glo, 60 h, at 10 µM, stronger effect = lower value.
Test [13] can be described thus: growth suppression of PTEN-deleted HCT116, pilot screen, cell-based, HCT116 clonal line, CellTiter-Glo (AID 824;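 active means viability at or below 27.92% in each of two runs, the all-compound median minus 4 SD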;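 further: 0% = 20 µM Hyamine control and 100% = vehicle cell control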). The settings on record: 60 h, at 10 µM, stronger effect = lower value.
The nature of test [14]: inhibitors of the yeast RAM network, pilot screen, dse1pr::URA3 reporter, 5-FOA selection (AID 869;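 active means inhibition over a set limit, the all-compound mean plus 3 SD, in both replicate runs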;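 further: 0% = DMSO wells with no growth and 100% = 10 µM 1-NA-PP1 with full growth; RAM network block rescues cells from 5-FOA so hits raise OD615 growth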). The following applies: S. cerevisiae dse1pr::URA3 5-FOA growth, OD615, 2 d; at 10 µM; stronger effect = higher value; strain carries analog-sensitive mutant Cbk1 kinase.
Test [15] in a line: RAM signaling pathway blockade in yeast – S. cerevisiae, Pdr1DBD-CYC8 efflux-inhibited sensitized strain, primary screen (AID 1298;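 active means RAM network inhibition above 8.4% in each of two replicates, 3 SD over the compound average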;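 further: 0% = DMSO untreated cells without growth and 100% = 10 µM 1-NA-PP1 full growth; higher means more yeast growth rescued from 5-FOA killing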). The following applies: S. cerevisiae cbk1-as DSE1-URA3 strain, 5-FOA growth OD615, 2 d; at 50 µM; stronger effect = higher value.
The mark [16] stands for this setting: H69AR cells + 2 uM doxorubicin, measured here: viability with 2 uM doxorubicin, stronger effect = lower value.
Setting [17] is: H69AR cells, compound alone cytotoxicity.

As for `O=C(Nc1ccc(CN2CCOCC2)cc1)c1cc2ccccn2n1`, the viability (usually a read-out of living cells in per cent, often relative to untreated cells) in test [1] is 100%; in test [3], 100% (inactive); in test [4] it was 94.4% (inactive); in test [5], 94.7% (inactive); in test [6] (setting [16]), 95.2%; in test [6] (setting [17]), 94.7%. Also, the viability in [12] was 100% (inactive); in test [13] it was 95% (inactive). The Her2 level in test [2] was 103% (inactive). Moreover, the differential viability (reversal) in test [6] (H69AR cells + 2 uM doxorubicin) is -0.47% (inactive). Moreover, the inhibition – broadly, the drop in the measured response relative to a control, in per cent – in [7] was 0.38% (inactive); in test [8], 2.5% (inactive); in test [14], 0.65% (inactive). Also, the growth inhibition is -4.72% (inactive) in test [9] and 7.87% (inactive) in test [10]. The viability increase in test [11] is 2.39% (inactive). For the same molecule, the RAM network inhibition in [15] was 1.45% (inactive).

Consider `CCOc1ccc2[nH]c(C)cc(=O)c2c1`, for which the viability in test [1] was 100%; in test [3], 100% (inactive); in test [4] it was 94.8% (inactive); in test [5] it was 108% (inactive); in test [6] (setting [16]) it was 89.6%; in test [6] (setting [17]), 108%. The viability in test [12] is 96.7% (inactive); in test [13], 88.4% (inactive). Further, the Her2 level in test [2] is 100% (inactive). The differential viability (reversal) in test [6] (H69AR cells + 2 uM doxorubicin) is 18.7% (inactive). The inhibition is 0% (inactive) in [7], -9.02% (inactive) in test [8] and 2.86% (inactive) in [14]. Also, the growth inhibition in [9] is -12.8% (inactive); in test [10], 3.82% (inactive). The viability increase in test [11] was -2.11% (inactive). For the same molecule, the RAM network inhibition in test [15] is 3.45% (inactive).

Turning to `CCSc1nnc(N2C(=O)CC(c3ccsc3)C3=C2CC(C)(C)CC3=O)s1` (stereo not given), the viability is 89% in test [1]; 89% (inactive) in test [3]; 81.3% (inactive) in test [4]; 89% (inactive) in test [5]; 104% in [6] (setting [16]); 89% in test [6] (setting [17]). Further, the figures for the viability in test [12] and in test [13] were 103% (inactive) and 94.9% (inactive), respectively. Besides, the Her2 level in test [2] is 108% (inactive). Besides, the differential viability (reversal) in [6] (H69AR cells + 2 uM doxorubicin) was -15% (inactive). In addition, the values for the inhibition in test [7], in test [8] and in [14] were -6.67% (inactive), 9.5% (inactive) and 0.195% (inactive), respectively. The growth inhibition in [9] is 2.55% (inactive); in test [10], 0.01% (inactive). Also, the viability increase in test [11] is -1.55% (inactive). Moreover, the RAM network inhibition in [15] is 3.19% (inactive).

Take `CCN(CCNC(=O)C1CCN(S(=O)(=O)c2cccc3cccnc23)CC1)c1ccccc1`: the viability in test [1] is 87%; in test [3], 87% (inactive); in test [4] it was 79.7% (inactive); in test [5], 98.3% (inactive); in test [6] (setting [16]) it was 100%; in [6] (setting [17]), 98.3%. In addition, the viability is 94.4% (inactive) in [12] and 82.9% (inactive) in test [13]. In addition, in [2], the Her2 level was 84.5% (inactive). In addition, the differential viability (reversal) in [6] (H69AR cells + 2 uM doxorubicin) is -2.15% (inactive). Further, the inhibition in [7] is -1.33% (inactive); in test [8] it was 20.5% (inactive); in test [14], 0.21% (inactive). Further, the growth inhibition in test [9] is -5.29% (inactive); in test [10], 8.53% (inactive). Moreover, the viability increase in test [11] is 1.51% (inactive). Also, in test [15], the RAM network inhibition was 5.91% (inactive).

Consider `CCOC(=O)c1ccc(NCc2nc3ccccc3[nH]2)cc1`, for which the viability in [1] is 88.5%; in [3] it was 88.5% (inactive); in [4] it was 86% (inactive); in test [5], 105% (inactive); in test [6] (setting [16]) it was 89.7%; in test [6] (setting [17]) it was 105%. Further, the results for the viability in [12] and in [13] were 86.8% (inactive) and 76.8% (inactive), respectively. The Her2 level in test [2] is 97% (inactive). Moreover, the differential viability (reversal) in [6] (H69AR cells + 2 uM doxorubicin) is 15.1% (inactive). Also, the inhibition was 0.93% (inactive) in test [7], -2.62% (inactive) in test [8] and 1.83% (inactive) in test [14]. The values for the growth inhibition in test [9] and in test [10] were -1.66% (inactive) and -8.54% (inactive), respectively. In test [11], the viability increase was -5.9% (inactive). The RAM network inhibition in test [15] was 2.11% (inactive).
